Among the test systems are SR leukemia; RPMI-8226 leukemia; OVCAR-8 ovarian; OVCAR-5 ovarian; OVCAR-4 ovarian; SK-OV-3 ovarian; IGROV1 ovarian; OVCAR-3 ovarian; HS 578T breast; NCI/ADR-RES ovarian; T-47D breast; BT-549 breast; MDA-MB-435 melanoma; SW-620 colon; MCF7 breast; HCT-116 colon; HCC-2998 colon; KM12 colon.
Holding throughout (experiment): NCI-60 one-dose screen, 48 h (100 = growth as untreated, 0 = no growth, -100 = all killed)
Conditions in all cases: 10 µM unless noted

This is part of a sample that, as a whole, favours compounds with a hit. Of some 83,000 tested, about 20% had one in any assay.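 The endpoint reported here, percent growth, reads 100 for growth as untreated, 0 for no net growth and -100 for all cells dead.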 Unmarked numbers belong to inactive results. The source made the active and inactive calls. How the source made its calls: active means growth percent below 10; inactive means the rest.

`C=C(C)[C@@H]1CC[C@]2(C(=O)N3CCN(C)CC3)CC[C@]3(C)[C@H](CC[C@@H]4[C@@]5(C)C/C(=C/c6ccc(C(F)(F)F)cc6)C(=O)C(C)(C)[C@@H]5CC[C@]43C)[C@@H]12`: the growth in the experiment with SR leukemia is 76.9%; with RPMI-8226 leukemia, 86.1%; in the experiment on OVCAR-8 ovarian, 97.4%; with OVCAR-5 ovarian it was 94.9%; in the experiment on OVCAR-4 ovarian, 103%; in the experiment with SK-OV-3 ovarian, 101%. Also, the growth was 102% in the experiment with IGROV1 ovarian; 103% in the experiment on OVCAR-3 ovarian; 99.4% in the experiment on HS 578T breast; 96.8% in the experiment with NCI/ADR-RES ovarian; 79.9% in the experiment on T-47D breast; 102% in the experiment on BT-549 breast. Also, the growth in the experiment on MDA-MB-435 melanoma was 97.2%; in the experiment with SW-620 colon, 99.5%; in the experiment on MCF7 breast, 87.5%; in the experiment with HCT-116 colon, 89.8%; in the experiment with HCC-2998 colon, 107%; in the experiment with KM12 colon, 97%.
For `NCCn1cc(-c2nc(-c3c[nH]c4ncccc34)cs2)c2cc(F)ccc21`, the growth was -5.68% (active) in the experiment on SR leukemia; 59.2% in the experiment on RPMI-8226 leukemia; 76.1% in the experiment with OVCAR-8 ovarian; 92.6% in the experiment with OVCAR-5 ovarian; 59.8% with OVCAR-4 ovarian; 78.9% in the experiment on SK-OV-3 ovarian. Besides, the growth with IGROV1 ovarian was 47.1%; in the experiment with OVCAR-3 ovarian, 85.6%; in the experiment with HS 578T breast it was 81.9%; in the experiment on NCI/ADR-RES ovarian, 86.4%; in the experiment with T-47D breast it was 26.3%; in the experiment with BT-549 breast, 95.7%. Besides, the growth is 81.7% in the experiment with MDA-MB-435 melanoma; 50.2% with SW-620 colon; 57.2% with MCF7 breast; 61.4% with HCT-116 colon; 96.2% in the experiment on HCC-2998 colon; 65.6% in the experiment on KM12 colon.
With `COc1cc2nc(Cl)nc(Nc3cccc(C(=O)/C=C/c4ccc(Cl)cc4)c3)c2cc1OC`, the growth with SR leukemia was 10.4%; in the experiment with RPMI-8226 leukemia, 0.0429% (active); in the experiment with OVCAR-8 ovarian, 78.9%; with OVCAR-5 ovarian, 85.5%; with OVCAR-4 ovarian it was 70.8%; in the experiment with SK-OV-3 ovarian, 89%. Further, the growth with IGROV1 ovarian is 68.3%; in the experiment on OVCAR-3 ovarian, 48.8%; in the experiment on HS 578T breast it was 101%; with NCI/ADR-RES ovarian, 65.7%; in the experiment on T-47D breast it was 71.1%; in the experiment with BT-549 breast, 67%. Moreover, the growth with MDA-MB-435 melanoma is 69.9%; in the experiment on SW-620 colon, -5.87% (active); with MCF7 breast it was 19.7%; in the experiment on HCT-116 colon, -0.905% (active); in the experiment on KM12 colon, 40.5%.
`CN(C)c1cccc2[nH]c(-c3[nH]ncc3Nc3ccnc(N)n3)nc12`: the growth in the experiment with SR leukemia was 7.64% (active); in the experiment on RPMI-8226 leukemia it was -15.6% (active); in the experiment with OVCAR-8 ovarian, -22.7% (active); in the experiment on OVCAR-5 ovarian it was -1.19% (active); in the experiment with OVCAR-4 ovarian it was -11.7% (active); in the experiment on SK-OV-3 ovarian, 0.381% (active). Moreover, the growth in the experiment on IGROV1 ovarian is -11% (active); in the experiment on OVCAR-3 ovarian, -6.36% (active); with HS 578T breast, -13.8% (active); in the experiment on NCI/ADR-RES ovarian, -1.48% (active); with T-47D breast, -18.3% (active); with BT-549 breast, -31.5% (active). Further, the growth was -90% (active) with MDA-MB-435 melanoma; -5.42% (active) in the experiment on SW-620 colon; -46.1% (active) with MCF7 breast; -40.8% (active) in the experiment with HCT-116 colon; -41.9% (active) with HCC-2998 colon; -31.8% (active) with KM12 colon.
Consider `COC(=O)CCCCCn1c2ccccc2c2c3c(c4c5ccccc5[nH]c4c21)C(=O)N(O)C3=O`, for which the growth in the experiment with SR leukemia is 11.3%; in the experiment on RPMI-8226 leukemia it was 22.4%; in the experiment on OVCAR-8 ovarian, 31.2%; with OVCAR-5 ovarian, 86.6%; in the experiment with OVCAR-4 ovarian it was 57.5%; in the experiment with SK-OV-3 ovarian, 70.2%. In addition, the growth in the experiment on IGROV1 ovarian was 19.5%; with OVCAR-3 ovarian, 33.2%; in the experiment with HS 578T breast, 84.5%; with NCI/ADR-RES ovarian, 23.1%; with T-47D breast it was 21.6%; with BT-549 breast, 59%. Moreover, the growth is 71.2% in the experiment with MDA-MB-435 melanoma; 48.7% with SW-620 colon; 13.1% with MCF7 breast; 28.4% with HCT-116 colon; 55.4% with HCC-2998 colon; 46.5% with KM12 colon.
Regarding `COc1cc2nc(Cl)nc(Nc3cccc(C(=O)/C=C/c4ccc(F)cc4)c3)c2cc1OC`, the growth is 12.2% in the experiment on SR leukemia; -18.1% (active) in the experiment with RPMI-8226 leukemia; 67.3% in the experiment with OVCAR-8 ovarian; 68.2% with OVCAR-5 ovarian; 64.9% in the experiment with OVCAR-4 ovarian; 106% in the experiment with SK-OV-3 ovarian. The growth is 51% in the experiment with IGROV1 ovarian; 43.4% in the experiment on OVCAR-3 ovarian; 101% in the experiment on HS 578T breast; 51.6% with NCI/ADR-RES ovarian; 67.6% in the experiment on T-47D breast; 61.4% in the experiment with BT-549 breast. Besides, the growth with MDA-MB-435 melanoma is 39.4%; in the experiment on SW-620 colon, 2.24% (active); with MCF7 breast, 23.8%; with HCT-116 colon, -41.2% (active); in the experiment on KM12 colon, 28.4%.
Turning to `O=C(NO)c1ccc(Cn2c(=O)n(CCc3ccc(O)cc3)c(=O)c3ccccc32)cc1`, the growth in the experiment on SR leukemia was 16.5%; in the experiment on RPMI-8226 leukemia, 31.6%; in the experiment on OVCAR-8 ovarian it was 36.2%; with OVCAR-5 ovarian, 86%; in the experiment with OVCAR-4 ovarian it was 56.4%; in the experiment on SK-OV-3 ovarian, 86.7%. Besides, the growth in the experiment with IGROV1 ovarian is 74.9%; in the experiment with OVCAR-3 ovarian, 18.9%; with HS 578T breast, 58.8%; in the experiment with NCI/ADR-RES ovarian, 92.8%; in the experiment on T-47D breast, 11.8%; in the experiment on BT-549 breast it was 65.7%. The growth in the experiment with MDA-MB-435 melanoma was -15.6% (active); with SW-620 colon, 22.4%; in the experiment on MCF7 breast, 44.5%; in the experiment on HCT-116 colon it was 24.9%; in the experiment on KM12 colon, 22.7%.
With `COc1ccc2c3c(c4ccccc4cc13)C(=O)N(CCN(C)CCN)C2=O`, the growth is -31.8% (active) in the experiment with SR leukemia; -45.1% (active) with RPMI-8226 leukemia; -52.5% (active) in the experiment with OVCAR-8 ovarian; -65.9% (active) with OVCAR-5 ovarian; -79.4% (active) in the experiment on OVCAR-4 ovarian; -6.29% (active) in the experiment on SK-OV-3 ovarian. Further, the growth is -48.4% (active) with IGROV1 ovarian; -62.5% (active) with OVCAR-3 ovarian; 24.8% in the experiment on HS 578T breast; -7.12% (active) with NCI/ADR-RES ovarian; 6.79% (active) in the experiment on T-47D breast; 26.1% in the experiment on BT-549 breast. The growth in the experiment with MDA-MB-435 melanoma was -92.6% (active); with SW-620 colon it was -66.5% (active); in the experiment on MCF7 breast it was -88.2% (active); in the experiment on HCT-116 colon, -94.8% (active); in the experiment on HCC-2998 colon, -80.2% (active); in the experiment on KM12 colon, -68.6% (active).
For `COc1cc(-c2cc3ncccc3c3[nH]c(=O)c4cccnc4c23)cc(OC)c1OC`, the growth in the experiment on SR leukemia is 20%; in the experiment on RPMI-8226 leukemia, 6.32% (active); in the experiment with OVCAR-8 ovarian, 35.9%; in the experiment with OVCAR-5 ovarian it was 45.4%; in the experiment with OVCAR-4 ovarian, 58.1%; in the experiment on SK-OV-3 ovarian, 11.2%. In addition, the growth with IGROV1 ovarian is 50.1%; in the experiment with OVCAR-3 ovarian, 33.6%; with HS 578T breast, 10.6%; in the experiment with NCI/ADR-RES ovarian, 22.1%; in the experiment with T-47D breast, 37.5%; in the experiment with BT-549 breast it was 49.1%. The growth with MDA-MB-435 melanoma was -26.2% (active); in the experiment with SW-620 colon, 32.9%; with MCF7 breast it was 17.3%; with HCT-116 colon, 17.8%; in the experiment with HCC-2998 colon it was 48.5%; with KM12 colon, 30.7%.
On to `C/C(Cc1ccc(Cl)cc1)=C(/c1ccc(Cl)cc1)c1ccc(OCCN2CCCC2)cc1`, for which the growth with SR leukemia is 9.32% (active); with RPMI-8226 leukemia it was 48.3%; with OVCAR-8 ovarian, 83.8%; with OVCAR-5 ovarian, 86%; in the experiment on OVCAR-4 ovarian, 78.4%; in the experiment with SK-OV-3 ovarian it was 99%. Moreover, the growth in the experiment with IGROV1 ovarian is 71.8%; with OVCAR-3 ovarian, 70.5%; in the experiment with HS 578T breast it was 79.1%; in the experiment on NCI/ADR-RES ovarian it was 84.4%; in the experiment on T-47D breast it was 66.3%; in the experiment with BT-549 breast it was 99.2%. Besides, the growth was 82% in the experiment with MDA-MB-435 melanoma; 58.6% in the experiment with SW-620 colon; 31% with MCF7 breast; 30.7% in the experiment on HCT-116 colon; 53.8% in the experiment with KM12 colon.

The record behind these values is PubChem BioAssay (NCI).
